In PubChem BioAssay (Tox21):
Where “and” joins values, the source holds several entries; their conditions need not be identical. Identical values can stand only once. Inconclusive results are not listed. Where a call stands in place of a potency, no number is given. Where a structure was tested more than once in an assay, its records may differ in their call. Calls of active or inactive are those of the source. The call rests on the fitted dose curve; in most records, active means well fitted inhibition curve with a large enough effect in the repeat runs; inconclusive means weak or mixed curves; inactive means no such curve, though single readings can be large or run the other way.

These compounds were tested against Cytochrome P450 1A2 (Homo sapiens) (UniProt P05177) (assay: Cytochrome P450 Family 1 Subfamily A Member 2 (CYP1A2) small molecule antagonists: luciferase reporter qHTS assay (AID 1671199; further: nearly all actives have a fitted effect of over 50% in size)). Settings: P450-Glo CYP1A2 enzyme, luciferin luminescence, 1 h; series mostly up to 115 µM.
Source text: National Center for Advancing Translational Sciences [NCATS]
U.S. Environmental Protection Agency [EPA]
National Institutes of Environmental Health Sciences [NIEHS]
National Toxicology Program [NTP]
U.S. Food and Drug Administration [FDA]
Cytochrome P450 (CYP) enzymes are membrane-bound hemeproteins that play a key role in metabolism of drugs and xenobiotics. Evaluation of the effect of chemicals on CYP isozymes is useful to minimize the adverse drug reactions and toxicities in drug development process. Tox21 chemicals were tested for their effect on CYP enzyme activities by using P450-Glo (TM) screening systems (Promega Corporation, Madison, WI). These systems provide a luminescent method containing proluciferin substrates and are converted to luciferin products by CYP isozymes. The luciferin products formed are detected with a luciferin detection reagent, and the amount of light produced is proportional to CYP activity. P450-Glo (TM) CYP1A2 screening system (Catalog. No. V9770) was used to detect the compounds that interfere in CYP1A2 activity. The positive control compound used for CYP1A2 assay is furafylline (Sigma-Aldrich, St. Louis, MO).
Tox21 Assay Protocol Summary:
Two ul of enzyme-substrate mix was dispensed into medium binding white/solid 1536-well plates (Greiner Bio-One North America Inc., Monroe, NC) using a BioRaptr Flying Reagent Dispenser (FRD, Beckman Coulter, Brea, CA). Compounds dissolved in DMSO and positive control (furafyllline) were transferred to the assay plates at 23 nl using a Pintool station (Wako, San Diego, CA). The assay plates were incubated at room temperature for 10 min. Then 2 ul of NADPH regeneration solution was added to each well of the assay plates using an FRD and incubated at room temperature for 1 h. The reaction was stopped by adding 4 ul of detection reagent using an FRD and after 20 min incubation at room temperature the luminescence signal was measured using a ViewLux plate reader (Perkin Elmer, Shelton, CT). Data were expressed as relative luminescence units.
Potency means the concentration at half of the fitted maximal effect.

Sequence of Cytochrome P450 1A2 (Homo sapiens) (P05177 whole entry, looked up): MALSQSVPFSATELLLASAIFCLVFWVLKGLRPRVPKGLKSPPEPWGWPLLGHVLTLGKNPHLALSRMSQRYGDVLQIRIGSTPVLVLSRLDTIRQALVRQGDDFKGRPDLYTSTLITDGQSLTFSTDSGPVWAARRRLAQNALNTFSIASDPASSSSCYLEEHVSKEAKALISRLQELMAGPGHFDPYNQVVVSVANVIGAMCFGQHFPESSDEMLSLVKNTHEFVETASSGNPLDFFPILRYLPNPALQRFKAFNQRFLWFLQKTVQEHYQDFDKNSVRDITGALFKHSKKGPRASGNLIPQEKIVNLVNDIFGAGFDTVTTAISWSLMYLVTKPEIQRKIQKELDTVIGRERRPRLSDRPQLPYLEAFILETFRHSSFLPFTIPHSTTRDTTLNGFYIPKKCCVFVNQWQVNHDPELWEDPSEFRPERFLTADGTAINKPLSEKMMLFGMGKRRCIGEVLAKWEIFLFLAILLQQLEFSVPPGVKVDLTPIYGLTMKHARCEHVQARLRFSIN

SMILES	Potency
CC(=O)c1ccc(S(=O)(=O)NC(=O)NC2CCCCC2)cc1	inactive
NC(=O)c1ccc([N+](=O)[O-])cc1Cl	inactive
CCCCCCCCCCCCCC(=O)OC(C)C	inactive
O=c1c(-c2ccc(O)cc2)coc2cc(O)cc(O)c12	19.7 µM (active) and 39.9 µM (active)
CCCCCCCC(=O)OCC(O)CO (stereo not given)	inactive
NCCNc1cccc2ccccc12	632 nM (active) and 778 nM (active) and 723 nM (active)
COc1ccccc1O	inactive and 52.6 µM (active)
COC1=CC(=O)C[C@@H](C)[C@]12Oc1c(Cl)c(OC)cc(OC)c1C2=O	inactive
CCCCOC(=O)CCCCCCCCC(=O)OCCCC	inactive
COc1cc(C=O)ccc1O	inactive
Cc1cnc(NC(=O)C2=C(O)c3ccccc3S(=O)(=O)N2C)s1	inactive
CC(C)(C)NCC(O)c1ccc(O)c(CO)c1 (stereo not given)	inactive
Cc1cccc(Nc2cc(Cl)nc(SCC(=O)O)n2)c1C	inactive
N[C@@H](Cc1c[nH]c2ccc(O)cc12)C(=O)O	30.8 µM (active) and 30.9 µM (active)
CCCCNC(=O)NS(=O)(=O)c1ccc(N)cc1	inactive
O=C(O)CCCCC1CCSS1 (stereo not given)	inactive
CN(C)Cc1cc(CN(C)C)c(O)c(CN(C)C)c1	inactive
CO[C@H]1C=CO[C@@]2(C)Oc3c(C)c(O)c4c(O)c(c(/C=N/N5CCN(C)CC5)c(O)c4c3C2=O)NC(=O)/C(C)=C\C=C[C@H](C)[C@H](O)[C@@H](C)[C@@H](O)[C@@H](C)[C@H](OC(C)=O)[C@@H]1C	inactive
COC(=O)c1ccc(O)cc1	32 µM (active) and 35.6 µM (active) and 27.5 µM (active)
OCCCc1ccccc1	35.6 µM (active)

SMILES	Potency
c1ccc2[nH]c(-c3cscn3)nc2c1	5.06 µM (active) and 2.83 µM (active) and 2.45 µM (active)
O=C(O)CN(CC(=O)O)CC(=O)O	inactive
C=CCOC(=O)CC(C)C	inactive
C1CNCCN1	41.1 µM (active) and inactive
CCCCOCCOCCSC#N	6.67 µM (active) and 11.1 µM (active)
CCn1cc(C(=O)O)c(=O)c2ccc(C)nc21	inactive
COCCOCCOC	inactive
COC(=O)c1ccc(C=O)cc1	42.3 µM (active)
C=C(C)C(N)=O	inactive
COc1ccccc1NC(=O)CC(C)=O	31.3 µM (active) and 35.6 µM (active)
C=CC(=O)NC(C)(C)CS(=O)(=O)O	inactive
NC(=O)OCC(COC(N)=O)c1ccccc1	inactive
Nc1cccc(N)c1	63.2 µM (active) and 39.4 µM (active) and 31.7 µM (active)
CCN1CCCC1=O	inactive
COc1ccc(C(=O)c2ccccc2)c(O)c1	19.7 µM (active) and 22.4 µM (active) and 12.9 µM (active)
CN/C(=C\[N+](=O)[O-])NCCSCc1ccc(CN(C)C)o1	inactive and 24.5 µM (active)
CCN(CC)CCOC(=O)c1ccc(N)cc1	inactive
CCOCCO	inactive
CCCCC/C(C=O)=C\c1ccccc1	28.3 µM (active) and 35.6 µM (active) and 5.49 µM (active)
CC(C)CC(C)CC(O)CC(C)C (stereo not given)	inactive
